High-throughput results deposited in PubChem BioAssay by National Center for Advancing Translational Sciences (NCATS).
Only some compounds are listed: those with a hit (about 19% of all), similar ones and a draw of the others.
IL1B secr inh: qHTS for Inhibitors of Inflammasome Signaling: IL-1-beta AlphaLISA Primary Screen; activity change, % at 57.5 µM; THP-1 LPS/ATP IL-1B secretion, AlphaLISA, 16 h; hits give low values; AID 743279, 2014; actives 4.7% (n = 360,000); in the data active means activity change below about -50%; inconclusive means mostly about -30% to -49%
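Secreted IL-1B measured by AlphaLISA bead assay after 16 h compound exposure of THP-1 cells; compounds (final up to 57.5 uM) added 1 h before LPS (250 ng/mL) and ATP (1.25 mM) stimulation; lower signal means less secretion.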
HT1080 IDH1KD tx: qHTS for induction of synthetic lethality in tumor cells producing 2HG: qHTS for the HT-1080-IDH1KD cell line; HT-1080 IDH1 knockdown viability, ATP luminescence, 48 h; Potency, µM (top dose mostly 46.1 µM), actives largely listed as cytotoxic; actives 2% (n = 360,000)
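Luminescent ATP read-out (CellTiter-Glo, 10 min at room temperature) after 48 h compound exposure at 37 °C gave viability of IDH1-knockdown HT-1080 cells. Activity was normalised to DMSO and cell-free wells, then fitted as concentration-response curves.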
DT40 TDP1 CPT: qHTS for Inhibitors of human tyrosyl-DNA phosphodiesterase 1 (TDP1): qHTS in cells in presence of CPT. actives 12% (n = 420,000). Potency, µM (doses to about 46.2 µM), usual class: inhibitors. chicken DT40 Tdp1-/-;hTDP1 cells + 20 nM CPT, ATP luminescence, 48 h; further: nearly all actives have a fitted effect of over 55% in size
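Cell growth measured by CellTiter-Glo luminescence after a minimum 48 h, 37 C compound exposure with 20 nM CPT in Tdp1-knockout DT40 cells stably expressing hTDP1, seeded 400/well; qHTS titration format.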
TDP1 cell noCPT: qHTS for Inhibitors of human tyrosyl-DNA phosphodiesterase 1 (TDP1): qHTS in cells in absence of CPT; DT40 Tdp1-/- hTDP1 cells, no CPT, ATP luminescence, 48 h; AID 686978, 2013; Potency, µM (top dose mostly 46.2 µM), hits mostly inhibitors; actives 15% (n = 420,000); further: nearly all actives have a fitted effect of over 55% in size
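Chicken DT40 Tdp1-/- cells stably complemented with human TDP1 were seeded at 400 cells/well with DMSO in place of 20 nM camptothecin. After compound pinning, cells grew at least 48 hr at 37 °C; viability read by CellTiter-Glo luminescence.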
HT1080NT lethal: qHTS for induction of synthetic lethality in tumor cells producing 2HG: qHTS for the HT-1080-NT fibrosarcoma cell line. HT-1080-NT fibrosarcoma viability, CellTiter-Glo ATP luminescence, 48 h. Potency, µM (top dose mostly 46.1 µM), usual class: cytotoxic. actives 1.6% (n = 360,000). AID 686970, 2013;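 further: NT is the 2HG producing partner of a matched IDH1 knockdown line; nearly all actives have a fitted effect of over 55% in size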
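Viability of the 2HG-overproducing fibrosarcoma line after 48 hours of compound exposure at 37 degrees C was determined by luminescence with CellTiter-Glo, and concentration-effect curves were then fitted and categorized.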
Hits are given with their value; - = inactive; ? = inconclusive; . = not tested or not shown; ! = not confirmed by another sample; [ ] = dose if it differs, or a comment. Unless noted, the call rests on the fitted dose curve; in most records, active means well fitted curve in the direction sought with a large enough effect; inconclusive means small, poorly fitted or top-dose-only effect, or another doubt; inactive means no such curve, though single readings can be large; an effect the other way counts as inactive or inconclusive.

SMILES	IL1B secr inh	HT1080 IDH1KD tx	DT40 TDP1 CPT	TDP1 cell noCPT	HT1080NT lethal
CCc1ccc(NC(=O)c2ccc3c(=O)n4nc(Nc5ccccc5C)sc4nc3c2)cc1	.	.	23µM	13µM	.
C/C(N)=C(/C#N)C(=O)CSc1nc2ccccc2c(=O)n1-c1ccc(C)c(Cl)c1	-	-	-	?	-
O=S(=O)(O)c1cc(I)c(O)c2ncccc12	.	.	21µM	21µM	.
CCc1nc2c(OCc3ccccc3)cccn2c1N(C)C(=O)c1ccc2c(c1)OCO2	-	-	?	?	-
O=c1sc2ccccc2c(=O)n1Cc1ccccc1F	-	-	-	-	-
COc1ccc(OC)c(-c2cc(Cl)c3c(c2)CC(CNC(=O)c2cnn4cccnc24)O3)c1 (stereo not given)	.	.	-[9.04 µM]	-	.
Cc1csc(SCC(=O)Nc2ccc(S(=O)(=O)N3CCCC3)cc2)n1	-	-	18.4µM	-	-
CC(C)c1ccc(CNCCSc2nnnn2-c2ccccc2)cc1	.	.	16µM	26µM	.
Cc1[nH]c(C)c(C(=O)/C=C/c2ccc([N+](=O)[O-])cc2)c1C	-97.4	11.6µM	16.4µM	23.1µM	?
CN(C(=O)CN1C(=O)S/C(=C\c2ccccc2)C1=O)C1CCS(=O)(=O)C1 (stereo not given)	-	-	-	-	-
O=C(c1ccccc1)c1c2c(cc3sc4ccccc4[n+]13)-c1cccc3cccc-2c13	-108	?	4.6µM	2.3µM	?
O=C(COC(=O)Cc1c(F)cccc1Cl)NCc1ccc2c(c1)OCO2	-	-	-	-	-
COc1cc2c(=O)c(C(=O)c3ccc(F)cc3)cn(Cc3cccc(F)c3)c2cc1OC	.	.	20.6µM	16.4µM	.
COc1ccc(-c2c(C)[nH]n3c(=O)c(Cc4ccccc4)c(C)nc23)cc1OC	-	?	?	18µM	-
COc1ccc(CN(C)CC(=O)Nc2cccc(S(=O)(=O)N3CCCC3)c2)cc1F	-	-	?	18µM	-
CC1CCCCC12NC(=O)N(CC(=O)NCCc1c[nH]c3ccccc13)C2=O (stereo not given)	-	-	-	-	-
CC(=O)c1ccc2c(c1)N(CCCN1CCC(CCO)CC1)c1ccccc1S2	-	.	11µM!	?	.
O=C(CC1CCCCC1)Nc1ncn[nH]1	-	-	-	-	-
CC(C)c1ccc(C(=O)NC(=S)NCc2cccnc2)cc1	-	-	?	16µM	-
Cc1onc(-c2ccccc2)c1-c1csc(N/N=C/c2ccccc2)n1	-	-	?	12µM	-
CCCCNC(=O)C1CCCN1S(=O)(=O)c1cccc2nsnc12 (stereo not given)	-	-	-	-	-
Cc1cc(C)nc(NS(=O)(=O)c2ccc(NS(=O)(=O)c3ccc(F)c(F)c3)cc2)n1	-	-	-	-	-
O=c1[nH]c(=O)n(-c2ccccc2)c2c1C(C(F)(F)F)(C(F)(F)F)N=C(C1CCCCC1)N2	-	-	?	23µM	-
Cc1ccc(CN2CCC(CNC(=O)Nc3c(C)cccc3C)C2)cc1 (stereo not given)	.	.	-	-	.
O=S(=O)(NCc1ccc(F)cc1)c1ccc(-n2cnnn2)cc1	-	-	?	?	-
SMILES	IL1B secr inh	HT1080 IDH1KD tx	DT40 TDP1 CPT	TDP1 cell noCPT	HT1080NT lethal
O=C1Nc2cc(C(=O)NCCN3CCCCCC3)ccc2S/C1=C/c1ccccc1F	-102	?	7.3µM	3.7µM	?
Cc1ccsc1C(=O)N1CCC1(C)C(=O)Nc1cccc(C#N)c1 (stereo not given)	-	-	?	?	-
O=C(NC12CC3CC(CC(C3)C1)C2)N1CCN(S(=O)(=O)c2ccc(Cl)cc2)CC1	-	-	18µM	23µM	-
COc1cc(-c2nnc(SCC(=O)c3cc(C)n(CC4CCCO4)c3C)o2)cc(OC)c1OC (stereo not given)	-	-	20.6µM	?	-
O=C(NCCCN1CCCC1=O)Nc1ccccc1F	-	-	-	-	-
COc1ccc(OC)c(-c2csc(NC(=O)Cc3ccccc3F)n2)c1	-62.4	-	?	?	-
NC(COCc1ccccc1)c1csc(NC(=O)Nc2cccc(Cl)c2)n1 (stereo not given)	-56	?	23µM	?	?
CC(C)c1ccc(CNCCSc2nnnn2C)cc1	.	.	-	-	.
CCc1nn(CC(=O)N2CCC(C)CC2)c(=O)c2cc3occc3n12	.	.	-	-	.
O=Cc1ccnc2ccccc12	.	.	2.8µM	-	.
Cn1nc(-c2ccccc2F)c2cc(C(=O)N3CCN(c4ccccc4F)CC3)sc21	.	.	4.1µM	7.3µM	.
CSC1=C(C#N)C(c2ccc(Cl)cc2)C2=C(CC(C)(C)CC2=O)N1 (stereo not given)	-	8.2µM	0.92µM	0.92µM	-
O=C(COC(=O)c1cccnc1Cl)Nc1nc(-c2ccccc2)cs1	-	-	-	-	-
CC1CCCCN1C(=O)c1cccc(NC2=C(Cl)C(=O)N(Cc3ccccc3)C2=O)c1 (stereo not given)	-88	?	?	?	?
C[C@H](NC(=O)c1nc[nH]c1C(=O)N1CCN(c2ccccc2)CC1)C(=O)OCc1ccccc1	-	-	18.4µM	?	-
Cc1ccc(NC(=O)COC(=O)c2ccc(Cl)nc2)cc1S(=O)(=O)N1CCCCC1	-	-	-	-	-
COc1cc(/C=C2\SC(N3CCCCC3)=NC2=O)cc(OC)c1OC	?	-	20.6µM	11.6µM	-
COc1cc2c(cc1OC)C(Cc1ccc(O)cc1)N(C)CC2 (stereo not given)	-	-	-	-	-
CCOc1ccc(S(=O)(=O)NCCC(=O)N(CC)CC(=O)Nc2c(F)cccc2F)cc1	-	-	-	?	-
O=C(/C=C/c1cccnc1)c1ccccc1O	-	-	?	?	-
CCOc1nc2c(c(-c3cccs3)c1C#N)Cc1ccccc1-2	.	-	-	-	-
CCCCCCc1cc2cc(-c3nnc(-c4cccc(Cl)c4)o3)c(=O)oc2cc1O	.	.	-	-	.
COc1ccc(CCNC(=O)c2ccc(Cn3c(=O)[nH]c4cc(OC)c(OC)cc4c3=O)cc2)cc1OC	.	.	-	-	.
NC1=NC(=O)/C(=C/c2cn(Cc3ccccc3)c3ccccc23)S1	-	?	?	?	?
CCc1ccc(C2CC(=O)Oc3c2c(=O)n(C)c2ccccc32)cc1 (stereo not given)	.	.	-	-	.
Cc1ccccc1NC(=O)N1CCCC(c2nc(-c3ccc(C(C)C)cc3)no2)C1 (stereo not given)	-77	-	16µM	35µM	-
NC(=O)Nc1cccc2ccccc12	-	-	-	-	-
Cc1cccc(C)c1NC(=O)C(c1ccccc1)N1CCC(c2ccccc2)CC1 (stereo not given)	-	-	?	15µM	-
COc1cc(/C=C(/C#N)c2ccccc2F)ccc1OCc1ccccc1	-	-	16µM	18µM	-
N#Cc1ccc(NC(=S)NC(=O)C2CCCCC2)cc1	-	-	?	?	-
